Data published in PubChem BioAssay (NCATS).
Inconclusive results are not listed. Entries that show only a call come without a potency. A number with no mark means an inactive call. The source made the active and inactive calls. The call rests on the fitted dose curve; in most records, active means well fitted inhibition curve with a large enough effect; inconclusive means small, poorly fitted or top-dose-only effect; inactive means flat fitted curve, though single readings scatter.

Experiments:
[1] = qHTS profiling for inhibitors of Plasmodium falciparum proliferation (AID 504749); further: nearly all actives have a fitted effect of over 60% in size; details: P. falciparum in erythrocytes, SYBR Green DNA, 72 h, at 28.7 µM (top of the series)
In short: (§1)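 P. falciparum-infected erythrocytes (0.3% parasitemia, 2.5% hematocrit) incubated with compound 72 h at 37 C, 5% CO2. Parasite DNA detected by SYBR Green after lysis, overnight at room temperature; normalised to 0.29 uM artemisinin and DMSO.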

3D7 = experiment: as above; details: P. falciparum in erythrocytes, SYBR Green DNA, 72 h; series mostly up to 28.7 µM
In short: as §1

AA1029 = experiment: as above; details: P. falciparum in erythrocytes, SYBR Green DNA, 72 h; series mostly up to 28.7 µM
In short: as §1

AS120 = experiment: as above; details: P. falciparum in erythrocytes, SYBR Green DNA, 72 h; series mostly up to 28.7 µM
In short: as §1

ATS189 = experiment: as above; details: P. falciparum in erythrocytes, SYBR Green DNA, 72 h; series mostly up to 28.7 µM
In short: as §1

ATS95 = experiment: as above; details: P. falciparum in erythrocytes, SYBR Green DNA, 72 h; series mostly up to 28.7 µM
In short: as §1

C2A = experiment: as above; details: P. falciparum in erythrocytes, SYBR Green DNA, 72 h; series mostly up to 28.7 µM
In short: as §1

CP185 = experiment: as above; details: P. falciparum in erythrocytes, SYBR Green DNA, 72 h; series mostly up to 28.7 µM
In short: as §1

CP191 = experiment: as above; details: P. falciparum in erythrocytes, SYBR Green DNA, 72 h; series mostly up to 28.7 µM
In short: as §1

CP192 = experiment: as above; details: P. falciparum in erythrocytes, SYBR Green DNA, 72 h; series mostly up to 28.7 µM
In short: as §1

CP194 = experiment: as above; details: P. falciparum in erythrocytes, SYBR Green DNA, 72 h; series mostly up to 28.7 µM
In short: as §1

CP201 = experiment: as above; details: P. falciparum in erythrocytes, SYBR Green DNA, 72 h; series mostly up to 28.7 µM
In short: as §1

CP203 = experiment: as above; details: P. falciparum in erythrocytes, SYBR Green DNA, 72 h; series mostly up to 28.7 µM
In short: as §1

CP211 = experiment: as above; details: P. falciparum in erythrocytes, SYBR Green DNA, 72 h; series mostly up to 28.7 µM
In short: as §1

CP215 = experiment: as above; details: P. falciparum in erythrocytes, SYBR Green DNA, 72 h; series mostly up to 28.7 µM
In short: as §1

CP217 = experiment: as above; details: P. falciparum in erythrocytes, SYBR Green DNA, 72 h; series mostly up to 28.7 µM
In short: as §1

CP237 = experiment: as above; details: P. falciparum in erythrocytes, SYBR Green DNA, 72 h; series mostly up to 28.7 µM
In short: as §1

CP238 = experiment: as above; details: P. falciparum in erythrocytes, SYBR Green DNA, 72 h; series mostly up to 28.7 µM
In short: as §1

7G8 = experiment: as above; details: P. falciparum in erythrocytes, SYBR Green DNA, 72 h; series mostly up to 28.7 µM
In short: as §1
Potency means the concentration at half of the fitted maximal effect.

Structure (SMILES) | activity, negative = inhibition ([1]; parasite line A) | activity, negative = inhibition ([1]; parasite line B) | Potency (3D7) | Potency (AA1029) | Potency (AS120) | Potency (ATS189) | Potency (ATS95) | Potency (C2A) | Potency (CP185) | Potency (CP191) | Potency (CP192) | Potency (CP194) | Potency (CP201) | Potency (CP203) | Potency (CP211) | Potency (CP215) | Potency (CP217) | Potency (CP237) | Potency (CP238) | Potency (7G8)
NC(=O)n1c(O)c(C(=O)c2cccs2)c2cc(Cl)ccc21 | 5.54% | -6.01% | inactive | inactive | inactive | inactive | inactive | inactive | inactive | inactive | inactive | inactive | inactive | inactive | inactive | inactive | inactive | inactive | inactive | 
Cc1cc(-c2ccccc2)nnc1NCCN1CCOCC1 | 6.44% | 8.72% | inactive | inactive | inactive | inactive | inactive | inactive | inactive | inactive | inactive | inactive | inactive | inactive | inactive | inactive | inactive | inactive | inactive | 
CCOCCn1c(N2CCCN(C)CC2)nc2ccccc21 | 7.9% | 8.28% | inactive |  | inactive |  | inactive | inactive | inactive | inactive | inactive |  | inactive |  | inactive | inactive | inactive | 11.2 µM (active) | inactive | 
CCOC(=O)C(C#N)=C(c1ccccc1)c1ccccc1 | 12.2% | -2.15% | inactive | inactive | inactive | inactive | inactive | inactive | inactive | inactive |  | inactive | inactive | inactive | inactive | inactive | inactive | inactive | inactive | 
CCN(CC)CCOc1ccccc1C(=O)CCc1ccccc1 | 2.97% | -13.2% | inactive |  |  |  |  | inactive |  | inactive | inactive |  |  |  |  |  |  |  |  | 
CCN(CC)CCOC(=O)C1(c2ccccc2)CCCC1 | -50.7% | -32% |  | 0.01 µM (active) | inactive | inactive | inactive | inactive | 11.2 µM (active) | inactive | inactive |  |  | 10.7 µM (active) |  |  | inactive | 2.82 µM (active) | inactive | 
COc1ccc(CCN(C)CCCN2CCc3cc(OC)c(OC)cc3CC2=O)cc1OC | -14.9% | -7.04% | inactive |  | inactive | inactive | inactive | inactive | inactive | inactive | inactive | inactive | inactive | inactive | inactive | inactive | inactive |  | inactive | 
CCC(C(=O)OCCOCCN(CC)CC)c1ccccc1 (stereo unspecified) | 5.84% | 5.27% | inactive |  | inactive |  | inactive | inactive | inactive | inactive | inactive |  | inactive |  | inactive | inactive | inactive | 11.2 µM (active) | inactive | 
NC(=O)C1(N2CCCCC2)CCN(CCCC(=O)c2ccc(F)cc2)CC1 | 3.28% | 10.8% | inactive | inactive | inactive | inactive | inactive | inactive | inactive | inactive | inactive |  | inactive | inactive | inactive | inactive | inactive |  | inactive | 
CC(=O)OCC(=O)[C@H]1CC[C@H]2[C@@H]3CCC4=CC(=O)CC[C@]4(C)[C@H]3CC[C@]12C | -11.3% | -3.83% | inactive | inactive |  | inactive |  | inactive | inactive | inactive | inactive | inactive | inactive | inactive | inactive |  | inactive |  | inactive | 
CN1CCc2cccc3c2[C@H]1Cc1ccc(O)c(O)c1-3 |  |  | 7.94 µM (active) | 8.91 µM (active) | 7.94 µM (active) |  | 8.91 µM (active) |  |  |  |  |  |  |  |  |  |  | 6.31 µM (active) |  | 2.24 µM (active)
O=[N+]([O-])c1cccc(S(=O)(=O)NCCNS(=O)(=O)c2cccc([N+](=O)[O-])c2)c1 | -25.4% |  | inactive |  |  | inactive | inactive | inactive | inactive |  | inactive | inactive | inactive |  | inactive | inactive | inactive |  | inactive | 
O=C(NC1CCN(CCc2c[nH]c3ccccc23)CC1)c1ccccc1 |  | -5.78% |  |  | inactive | inactive | inactive | inactive | inactive | 8.91 µM (active) | inactive | inactive | inactive |  | inactive | inactive | inactive | inactive | inactive | 10 µM (active)
CC(C)[N+](C)(C)CC(O)COc1cccc2ccccc12 (stereo unspecified) |  |  |  |  | inactive | inactive | inactive |  |  |  |  |  | inactive | inactive |  |  | inactive |  | inactive | 
OC(C#CCN1CCCC1)(c1ccccc1)c1ccccc1 |  | -24.9% | inactive |  |  |  |  | inactive |  | inactive |  |  | inactive | 15.1 µM (active) |  |  |  | 5.01 µM (active) |  | 11.2 µM (active)
COC(=O)C(c1ccccc1Cl)N1CCc2sccc2C1 (stereo unspecified) |  |  |  |  |  |  |  | inactive |  |  |  |  |  |  |  |  |  |  |  | 10 µM (active)
CCN(CC)CCOc1ccc2c(c1)C(=O)c1cc(OCCN(CC)CC)ccc1-2 |  |  |  |  |  | 11.2 µM (active) |  | 10 µM (active) | 12.6 µM (active) |  |  |  |  |  |  |  |  | 12.6 µM (active) |  | 7.94 µM (active)
NC1CCN(c2nc3c(cc2F)c(=O)c(C(=O)O)cn3-c2ccc(F)cc2F)C1 (stereo unspecified) |  |  |  |  |  | inactive |  |  |  |  | inactive |  |  |  |  |  |  |  |  | 
CN1CCC[C@@H]1CCO[C@](C)(c1ccccc1)c1ccc(Cl)cc1 |  | -15.8% | inactive |  | inactive | inactive |  | inactive | inactive |  | inactive |  | inactive |  | inactive | inactive |  |  | inactive | 10 µM (active)
